In PubChem BioAssay (NCI):
This is part of a sample that, as a whole, favours compounds with a hit. Of some 83,000 tested, about 20% had one in any assay.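 In brief: 96-well plates, 48 h treatment, single concentration, percent growth endpoint.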 A number with no mark means an inactive call. Calls of active or inactive are those of the source. Rule for the calls: active = growth percent below 10; inactive = the rest.

Assays:
Assay in all cases: NCI-60 one-dose screen, 48 h (100 = growth as untreated, 0 = no growth, -100 = all killed)
Details in all cases: 10 µM unless noted
[1] = tested on: NCI-H23 lung
[2] = tested on: NCI-H226 lung
[3] = tested on: NCI-H322M lung
[4] = tested on: HOP-62 NSCLC
[5] = tested on: NCI-H460 lung
[6] = tested on: HOP-92 NSCLC
[7] = tested on: A549/ATCC NSCLC
[8] = tested on: 786-0 renal
[9] = tested on: COLO 205 colon
[10] = tested on: DU-145 prostate
[11] = tested on: K-562 leukemia
[12] = tested on: MALME-3M melanoma
[13] = tested on: MDA-MB-231 breast
[14] = tested on: RXF 393 renal
[15] = tested on: SF-268 CNS
[16] = tested on: SF-295 CNS
[17] = tested on: SF-539 CNS
[18] = tested on: UACC-257 melanoma
[19] = tested on: M14 melanoma

| SMILES | growth [1] | growth [2] | growth [3] | growth [4] | growth [5] | growth [6] | growth [7] | growth [8] | growth [9] | growth [10] | growth [11] | growth [12] | growth [13] | growth [14] | growth [15] | growth [16] | growth [17] | growth [18] | growth [19] |
| --- | --- | --- | --- | --- | --- | --- | --- | --- | --- | --- | --- | --- | --- | --- | --- | --- | --- | --- | --- |
| CN(Cc1cccc(C(F)(F)F)c1)C(=O)[C@@H](CC(=O)N1CCC(N2CCCCC2)CC1)N1C(=O)[C@@H](N2C(=O)OC[C@@H]2c2ccccc2)[C@H]1/C=C/c1ccccc1 | 93.9% | 85.1% | 93.5% | 81.2% | 89% | 58.7% | 80.6% | 75.4% | 72.2% | 103% | 65.7% | 96.8% | 55.7% | 76.3% | 77.8% | 90.8% | 81.9% | 88.9% | 98.7% |
| COc1ccc2nc3cc(Cl)ccc3c(Nc3ccc(O)cc3)c2c1 | 72.8% | 74.4% | 90.5% | 68.8% | 23.1% | 78.9% | 46.6% | 84% | 76.8% | 48.4% | 54.8% | 83.5% | 84.4% | 83.2% | 72.8% | 84.9% | 80.8% | 102% | 94.8% |
| CCCCCCNC(=O)Nc1ncnc2c1ncn2-c1ccccc1 | 98% | 93.8% | 94.9% | 77.6% | 102% | 89.3% | 88% | 85.5% | 88.8% | 108% | 106% | 115% | 92.8% | 106% | 103% | 90.1% | 94% | 105% | 104% |
| O=C1CC(C(F)(F)F)Cc2nc3ccc(Br)cc3cc21 (configuration not stated) | 83.3% | 87.6% | 78.2% | 87.1% | 87.8% | 85.8% | 91.8% | 96.4% | 100% | 102% | 79.1% | 84.1% | 82.4% | 91.1% | 88.4% | 90.2% | 93.9% | 106% | 90.7% |
| COc1c(C(C)=O)c(OCCCCOc2c(C(C)=O)c(OC)c3ccoc3c2OC)c(OC)c2occc12 | 68.8% | 65.4% | 85.2% | 117% | 80.1% | 57.3% | 64.7% | 89% | 77% | 116% | 54.3% | 48.8% | 82.7% | 80.7% | 84.3% | 19.7% | 105% | 73.3% | 99.3% |
| N#C/C(=C(/O)CCCO)c1nc2ccccc2c(=O)[nH]1 | 91.2% | 93.7% | 105% | 99% | 111% | 84.9% | 95.3% | 102% | 130% | 102% | 102% | 90.3% | 98.5% | 87.5% | 112% | 150% | 97.2% | 93.9% | 105% |
| Nc1cc(C(=O)O)[nH]c(=S)n1 | 95.2% | 95.2% | 98.1% | 106% | 105% | 67.7% | 98.5% | 100% | 112% | 106% | 115% | 89.8% | 100% | 96.9% | 98.6% | 101% | 104% | 93.3% | 93.7% |
| C=C(C)[C@@H]1CC[C@]2(C(N)=O)CC[C@]3(C)[C@H](CC[C@@H]4[C@@]5(C)C/C(=C/c6cccnc6)[C@H](O)C(C)(C)[C@@H]5CC[C@]43C)[C@@H]12 | 28.1% [100 µM] | 22.8% [100 µM] | 35.6% [100 µM] | 27.5% [100 µM] | 5.04% [100 µM] (active) | 23.4% [100 µM] | 23.1% [100 µM] | 22.7% [100 µM] | -36.6% [100 µM] (active) | 38.2% [100 µM] | 5.36% [100 µM] (active) | 5.89% [100 µM] (active) | 28.9% [100 µM] | 13.4% [100 µM] | 45.6% [100 µM] | 23.9% [100 µM] | 25.1% [100 µM] | 38% [100 µM] | 33.8% [100 µM] |
